Experimental data taken from PubChem BioAssay AID588849 (Broad Institute, 2011).
Entries with a potency or affinity are not part of this list. Active and inactive are the calls of the source. No rule for the calls is given here.

Each compound was assayed against CAAX prenyl protease 2 (Homo sapiens) (UniProt Q9Y256) (assay: human Rce1 protease inhibitors, dose response, biochemical, yeast membranes, quenched-peptide fluorescence, cherry-pick (AID 588849)). Conditions: yeast membrane fractions expressing human Rce1, quenched-peptide fluorescence, 4 h; series mostly up to 10 µM.
CAAX prenyl protease 2 (Homo sapiens), sequence (Q9Y256 whole entry, looked up): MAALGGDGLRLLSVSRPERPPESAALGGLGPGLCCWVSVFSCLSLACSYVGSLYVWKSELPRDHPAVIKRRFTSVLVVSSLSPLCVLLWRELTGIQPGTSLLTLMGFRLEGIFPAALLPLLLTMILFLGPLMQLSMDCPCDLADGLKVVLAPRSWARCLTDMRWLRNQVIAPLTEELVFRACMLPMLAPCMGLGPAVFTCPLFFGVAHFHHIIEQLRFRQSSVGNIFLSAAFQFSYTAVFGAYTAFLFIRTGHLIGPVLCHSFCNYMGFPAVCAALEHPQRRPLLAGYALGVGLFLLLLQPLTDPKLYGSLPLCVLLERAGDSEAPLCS

outcome, inactive:
CC(=O)C(C)Oc1ccc2c3c(c(=O)oc2c1)CCCC3 (stereo not drawn), CC1(c2ccc(OCC#N)cc2)C=C(c2ccc(OCC#N)cc2)n2nc(C(F)(F)F)nc2N1 (stereo not drawn), CC(=O)Oc1ccc(C(=O)Nc2ccc(S(=O)(=O)NCC3CCCO3)cc2)cc1 (stereo not drawn), CC(C)c1ccc(/C=C2\SC(=S)N(CCC(=O)NCCCn3ccnc3)C2=O)cc1, C=C(C)C1(O)OC(=O)C=C1OC (stereo not drawn), Cc1cc(C)cc(Nc2nc(-c3ccc(S(=O)(=O)N4CCCC4)cc3)cs2)c1, O=C(C(Cc1ccccc1)N1C(=O)c2ccccc2C1=O)N1c2ccccc2CCc2ccccc21 (stereo not drawn), Cc1cccc2sc(N(CCN(C)C)C(=O)c3ccc4ccccc4c3)nc12, NC(=NCCCCCCN=C(N)/N=C(\N)Nc1ccc(Cl)cc1)/N=C(\N)Nc1ccc(Cl)cc1, O=C(c1cnc(Cl)c(Cl)c1)N1CCC(Cc2ccccc2)CC1, Nc1nc2c(ncn2COC(CO)CO)c(=O)[nH]1, COc1cccc(-c2ccc(-c3noc(-c4ccccc4F)n3)c(OC)n2)c1, COC(C[C@@H]1O[C@@H]1C(=O)[C@@H](C)OCc1ccccc1)OC, CCCn1c(O)c(N=NC(=O)CNC(=O)Cc2ccc(OC)cc2)c2ccccc21, CCn1cc(/C=C(\NC(=O)c2ccccc2F)C(=O)N2CCCC2)c2ccccc21, Cc1nc(N2CCOCC2)c2c(C)c(C(=O)Nc3ccc(C(F)(F)F)cc3)sc2n1, COc1ccccc1N1CCN(c2ncc(C(=O)N3CCN(c4cccc(Cl)c4)CC3)c3ccccc23)CC1, COc1ccc(C2Nc3ccccc3C(=O)N2Cc2ccccc2)cc1COc1ccccn1 (stereo not drawn), O=C(O/N=C\c1ccc(N2CCCCC2)c([N+](=O)[O-])c1)c1cccc(C(F)(F)F)c1, COC(C[C@@H](O)C[C@H](O)[C@H](C)OCc1ccccc1)OC, COc1cc2cc(C(=O)O)[nH]c2c(OC)c1OC, O=C1OCCN1C(=O)[C@H]1[C@H](c2ccc(F)cc2)C(c2ccc(F)cc2)=NN1c1ccc(Br)cc1, O=C(CCNC(=O)N1CC(=O)Nc2ccccc21)NCCc1cccc(F)c1, Cc1ccc(SCc2c(C(=O)N/N=C/c3ccccc3)nnn2-c2nonc2N)cc1, CCOc1ccc(C2C(C(=O)OC)=CN(C(C)c3ccccc3)C=C2C(=O)OC)cc1 (stereo not drawn), COc1ccc(C2c3c(ncn(CCN4CCOCC4)c3=N)Oc3ccc4ccccc4c32)cc1 (stereo not drawn), Cc1ccc2c(C)c(C(=O)N(Cc3ccc(F)cc3)C3CCS(=O)(=O)C3)oc2c1 (stereo not drawn), CCOc1ccc(OCC)c(NC(=O)c2nnn(CC(=O)Nc3cc(C)cc(C)c3)c2N)c1, CCOc1ccc(-c2c(C(=O)N/N=C/c3cccs3)nnn2-c2nonc2N)cc1, Cc1cc2cc(C#N)c(NCCNC(=S)NCCCN3CCOCC3)nc2cc1C, O=C(CSc1n[nH]c(-c2ccc(S(=O)(=O)N3CCCCC3)cc2)n1)Nc1nccs1, COc1ccc(-c2nc(CC(=O)O)cs2)cc1OC, Cc1ccc(C(=O)c2c3ccc(C(F)(F)F)cc3[n+]([O-])n2CCCC(N)=O)cc1, FC(F)(F)c1cc(Oc2ccccc2)ncc1-c1nnc(-c2ccccc2Cl)o1, CCCCNC(=O)C(CC)Sc1nc2sc(C(=O)OC)c(C)c2c(=O)n1N (stereo not drawn), CCOc1ccccc1CNC(=O)c1cc2occc2n1C, c1ccc(-c2ccc(-c3cn4c(n3)CCC4)cc2)cc1, O=C(Nc1cccc(-c2cn3ccccc3n2)c1)C1CC1
